Here are results for 6 targets from the supplement of paper PMC10849652.

Experiment in all cases: log2 fold change, soluble protein after heating vs DMSO (PISA); higher = thermal stabilisation; K562 lysate, 10 uM; active = over 0.2 and 3.5 SD of the protein, either way, in both replicates (recomputed)
Compound in one experiment: CCCS(=O)(=O)Nc1ccc(F)c(C(=O)c2c[nH]c3ncc(-c4ccc(Cl)cc4)cc23)c1F [vemurafenib]
The method, boiled down: (§1)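 A 30 min treatment with 10 μM compound was applied to crude K562 extract at 1 mg/mL protein in PBS pH 7.4 with 1 mM MgCl2. Heating for 3 min spanned 48°C-58°C, after which aliquots were pooled, adjusted to 0.5% NP-40 at 4°C and spun at 21,000xg for 90 min. TMTpro 16plex LC-MS/MS of the supernatant, with channel sums equalised, gave values recorded as log-two fold change in thermal stability against solvent controls, from duplicates.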

Compound in experiment [1]: CCCS(=O)(=O)Nc1ccc(F)c(C(=O)c2c[nH]c3ncc(Cl)cc23)c1F
The procedure, abridged:
as §1

Compound in the next experiment: CCN(CCCOc1ccc2c(Nc3cc(CC(=O)Nc4cccc(F)c4)[nH]n3)ncnc2c1)CCOP(=O)(O)O [barasertib]
The method, boiled down:
as §1

Compound in experiment [2]: CC[C@@H]1C(=O)N(C)c2cnc(Nc3ccc(C(=O)NC4CCN(C)CC4)cc3OC)nc2N1C1CCCC1
The method, boiled down: as §1

Compound in another experiment: CC[C@@H]1C(=O)N(C)c2cnc(Nc3ccc(C(=O)N[C@H]4CC[C@H](N5CCN(CC6CC6)CC5)CC4)cc3OC)nc2N1C(C)C [volasertib]
The method, boiled down:
as §1

Compound in experiment [3]: CCn1c(C(=O)N(C2CC2)C2CC2)cc2c3c(ncn3C)c(Nc3cc(C)n(C)n3)nc21
The procedure, abridged: as §1

Compound in a further experiment: CN1CCN(CCOc2cc(OC3CCOCC3)c3c(Nc4c(Cl)ccc5c4OCO5)ncnc3c2)CC1 [saracatinib]
The procedure, abridged: as §1

Compound in another experiment: CN1CCN(c2nc(C3=C(c4c[nH]c5ccccc45)C(=O)NC3=O)c3ccccc3n2)CC1 [sotrastaurin]
The procedure, abridged:
as §1

Compound in the next experiment: CN1CCc2c(c3ccccc3n2Cc2ccc(C(=O)NO)cc2)C1 [Tubastatin A]
The procedure, abridged: as §1

Compound in experiment [4]: CNC(=O)C1=CC=CC=C1NC2=NC(=NC=C2Cl)NC3=C(C=C(C=C3)N4CCOCC4)OC
The method, boiled down: as §1

Compound in a further experiment: CNC(=O)c1ccc(Nc2ncc(C(F)(F)F)c(NCc3nccnc3N(C)S(C)(=O)=O)n2)cc1 [defactinib]
The procedure, abridged:
as §1

Compound in experiment [5]: CNc1nc(-c2ccc3c(N)n[nH]c3c2)cc(N2C[C@@H](C(=O)NC3CCCCC3)CC[C@H]2C)n1
The method, boiled down: as §1

Compound in a further experiment: COC(=O)N[C@@H](C)CNc1nccc(-c2cn(C(C)C)nc2-c2cc(Cl)cc(NS(C)(=O)=O)c2F)n1 [encorafenib]
The procedure, abridged: as §1

Compound in experiment [6]: COC(=O)[C@H](CCSC)NC(=O)C1=C(C=C(C=C1)NC[C@H](CS)N)C2=CC=CC=C2
The method, boiled down: as §1

Compound in the next experiment: COc1cc(Nc2ncc3c(n2)-c2ccc(Cl)cc2C(c2c(F)cccc2OC)=NC3)ccc1C(=O)O [alisertib]
The method, boiled down: as §1

Compound in experiment [7]: COc1cc2nc(-c3cc(F)ccc3O)nc(N[C@@H]3CNC[C@H]3C(C)(C)O)c2cc1OC
The procedure, abridged: as §1

Compound in another experiment: COc1cc2ncnc(Nc3ccc(F)c(Cl)c3)c2cc1OCCCN1CCOCC1 [gefitinib]
The method, boiled down:
as §1

Compound in experiment [8]: CCn1cc(-c2ccnc3[nH]c(-c4cccc(CN(C)C)c4)cc23)c(-c2ccc(NC(=O)N(C)C)cc2)n1
The method, boiled down: as §1

Compound in experiment [9]: CN1CCC(CNc2ccc3ncc(-c4cccc(OC(F)(F)F)c4)n3n2)CC1
The method, boiled down: as §1

Compound in the next experiment: CN1CC[C@H](c2c(O)cc(O)c3c(=O)cc(-c4ccccc4Cl)oc23)[C@H](O)C1 [alvocidib]
The procedure, abridged:
as §1

Of roughly 8,800 targets only a part is listed; those with a hit were picked by preference. About 0.5% of all pairs of compound and target were hits. Values without a mark were called inactive.

UniProt P30291, sequence (P30291 whole entry, looked up): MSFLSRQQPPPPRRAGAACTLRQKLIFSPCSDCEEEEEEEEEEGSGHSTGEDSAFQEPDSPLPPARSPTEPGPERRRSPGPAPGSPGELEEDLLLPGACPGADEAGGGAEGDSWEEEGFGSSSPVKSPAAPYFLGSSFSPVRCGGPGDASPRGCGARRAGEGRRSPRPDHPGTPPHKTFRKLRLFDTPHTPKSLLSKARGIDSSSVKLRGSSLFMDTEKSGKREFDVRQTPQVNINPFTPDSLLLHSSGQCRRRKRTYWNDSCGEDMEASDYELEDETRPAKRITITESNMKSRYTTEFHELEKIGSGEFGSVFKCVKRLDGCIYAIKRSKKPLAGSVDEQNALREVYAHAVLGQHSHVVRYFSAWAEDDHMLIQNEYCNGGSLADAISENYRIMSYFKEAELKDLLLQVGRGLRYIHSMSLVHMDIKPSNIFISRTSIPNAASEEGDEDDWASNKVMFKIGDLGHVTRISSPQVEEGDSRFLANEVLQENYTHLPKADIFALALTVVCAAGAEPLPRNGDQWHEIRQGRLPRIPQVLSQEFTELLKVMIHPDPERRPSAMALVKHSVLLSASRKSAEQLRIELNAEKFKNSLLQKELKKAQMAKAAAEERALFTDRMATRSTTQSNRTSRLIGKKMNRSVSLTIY
UniProt Q9NUA8, sequence (Q9NUA8 whole entry, looked up): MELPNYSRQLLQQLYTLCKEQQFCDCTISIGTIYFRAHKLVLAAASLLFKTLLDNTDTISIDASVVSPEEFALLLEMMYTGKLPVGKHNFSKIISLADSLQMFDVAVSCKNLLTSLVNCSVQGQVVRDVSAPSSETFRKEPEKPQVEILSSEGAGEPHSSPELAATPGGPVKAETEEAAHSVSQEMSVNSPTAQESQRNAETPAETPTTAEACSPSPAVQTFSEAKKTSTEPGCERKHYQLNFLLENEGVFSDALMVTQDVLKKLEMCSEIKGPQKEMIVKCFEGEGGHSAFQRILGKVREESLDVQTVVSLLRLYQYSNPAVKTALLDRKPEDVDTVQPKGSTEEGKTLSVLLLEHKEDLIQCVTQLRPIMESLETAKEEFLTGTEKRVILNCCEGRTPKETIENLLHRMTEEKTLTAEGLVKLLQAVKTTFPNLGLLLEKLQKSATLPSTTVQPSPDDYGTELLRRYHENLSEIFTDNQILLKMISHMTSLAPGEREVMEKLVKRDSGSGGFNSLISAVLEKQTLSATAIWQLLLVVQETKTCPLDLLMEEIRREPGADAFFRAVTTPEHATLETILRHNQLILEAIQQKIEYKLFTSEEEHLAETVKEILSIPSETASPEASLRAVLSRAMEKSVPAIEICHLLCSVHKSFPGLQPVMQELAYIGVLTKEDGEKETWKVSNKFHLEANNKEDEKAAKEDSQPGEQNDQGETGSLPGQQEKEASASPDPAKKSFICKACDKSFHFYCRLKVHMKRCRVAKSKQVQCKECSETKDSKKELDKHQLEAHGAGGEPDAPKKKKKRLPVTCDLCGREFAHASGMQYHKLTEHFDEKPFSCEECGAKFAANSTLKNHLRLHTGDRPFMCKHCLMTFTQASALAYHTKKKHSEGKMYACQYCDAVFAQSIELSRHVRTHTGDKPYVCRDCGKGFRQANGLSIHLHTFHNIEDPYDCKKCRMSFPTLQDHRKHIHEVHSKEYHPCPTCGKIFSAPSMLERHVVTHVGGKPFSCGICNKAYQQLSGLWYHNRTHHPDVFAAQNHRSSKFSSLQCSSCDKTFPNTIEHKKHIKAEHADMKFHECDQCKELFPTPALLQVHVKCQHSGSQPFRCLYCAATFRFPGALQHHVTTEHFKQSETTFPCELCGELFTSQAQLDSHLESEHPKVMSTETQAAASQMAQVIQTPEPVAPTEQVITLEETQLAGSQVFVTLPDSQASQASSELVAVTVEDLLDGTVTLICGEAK
UniProt Q15776, sequence (Q15776 whole entry, looked up): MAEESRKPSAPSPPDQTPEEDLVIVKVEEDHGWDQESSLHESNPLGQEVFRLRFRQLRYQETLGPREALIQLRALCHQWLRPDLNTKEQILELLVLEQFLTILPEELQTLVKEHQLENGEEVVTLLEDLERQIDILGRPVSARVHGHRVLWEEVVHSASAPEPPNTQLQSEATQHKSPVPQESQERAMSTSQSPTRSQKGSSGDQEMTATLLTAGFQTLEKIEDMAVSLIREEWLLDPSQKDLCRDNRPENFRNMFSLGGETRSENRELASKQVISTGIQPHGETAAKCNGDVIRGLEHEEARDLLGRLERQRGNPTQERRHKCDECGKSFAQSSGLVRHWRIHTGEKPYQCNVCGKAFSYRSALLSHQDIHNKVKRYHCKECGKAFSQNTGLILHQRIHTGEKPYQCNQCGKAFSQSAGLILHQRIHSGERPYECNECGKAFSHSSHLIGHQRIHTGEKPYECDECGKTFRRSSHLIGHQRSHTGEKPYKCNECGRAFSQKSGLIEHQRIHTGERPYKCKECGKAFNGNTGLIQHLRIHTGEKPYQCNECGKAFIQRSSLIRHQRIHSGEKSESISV
UniProt Q8IUH5, sequence (Q8IUH5 whole entry, looked up): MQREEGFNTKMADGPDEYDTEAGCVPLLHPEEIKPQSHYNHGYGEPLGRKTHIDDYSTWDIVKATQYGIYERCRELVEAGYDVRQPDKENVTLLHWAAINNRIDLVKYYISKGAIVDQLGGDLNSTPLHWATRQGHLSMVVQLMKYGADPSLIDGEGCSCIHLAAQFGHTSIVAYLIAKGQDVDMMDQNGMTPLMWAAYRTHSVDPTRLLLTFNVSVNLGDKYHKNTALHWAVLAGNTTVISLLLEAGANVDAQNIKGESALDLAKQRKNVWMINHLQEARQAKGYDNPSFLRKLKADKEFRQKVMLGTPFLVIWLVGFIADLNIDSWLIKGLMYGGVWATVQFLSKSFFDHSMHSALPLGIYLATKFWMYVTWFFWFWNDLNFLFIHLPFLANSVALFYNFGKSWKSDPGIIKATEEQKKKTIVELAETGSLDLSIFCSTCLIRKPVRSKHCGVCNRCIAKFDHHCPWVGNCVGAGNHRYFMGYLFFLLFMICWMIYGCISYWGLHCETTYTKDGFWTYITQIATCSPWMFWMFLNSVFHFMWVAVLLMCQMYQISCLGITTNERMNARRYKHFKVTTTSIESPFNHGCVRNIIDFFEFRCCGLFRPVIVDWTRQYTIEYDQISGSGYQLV
UniProt Q9Y5A6, sequence (Q9Y5A6 whole entry, looked up): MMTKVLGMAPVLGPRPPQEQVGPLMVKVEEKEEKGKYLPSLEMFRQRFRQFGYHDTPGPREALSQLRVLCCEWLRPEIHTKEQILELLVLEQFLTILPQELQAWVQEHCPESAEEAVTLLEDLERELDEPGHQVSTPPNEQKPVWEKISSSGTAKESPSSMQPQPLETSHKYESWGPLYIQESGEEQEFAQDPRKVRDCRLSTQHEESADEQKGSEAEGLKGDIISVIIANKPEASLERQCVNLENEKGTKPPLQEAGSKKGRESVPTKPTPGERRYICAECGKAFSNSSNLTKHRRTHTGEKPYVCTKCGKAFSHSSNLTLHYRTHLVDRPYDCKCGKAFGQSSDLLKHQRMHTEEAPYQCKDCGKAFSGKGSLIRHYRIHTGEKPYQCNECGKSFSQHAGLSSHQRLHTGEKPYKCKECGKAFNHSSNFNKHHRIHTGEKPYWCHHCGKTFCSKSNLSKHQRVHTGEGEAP

For WEE1 (UniProt P30291), the log2 fold change is 0.029 in the experiment with vemurafenib; 0.056 in experiment [1]; 0.015 in the experiment with barasertib; -0.25 in experiment [2]; -0.032 in the experiment with volasertib; -0.077 in [3]. Further, the log2 fold change in the experiment with saracatinib is -0.016; with sotrastaurin, -0.1; with Tubastatin A, -0.194; in experiment [4] it was 0.498 (active); with defactinib, 0.145; in experiment [5], -0.072. In addition, the log2 fold change with encorafenib was -0.035; in [6] it was 0.11; with alisertib, 0.018; in [7] it was 0.055; in the experiment with gefitinib, 0.129.

For the target XPOT (UniProt F5GYW6), the values for the log2 fold change (in experiment [1]; with volasertib; in [7]) were -0.204, -0.112 and 0.121, respectively.

Turning to ZBTB40 (UniProt Q9NUA8), the log2 fold change with vemurafenib was 0.06; in [1] it was -0.076; in the experiment with volasertib it was 0.029; in experiment [3] it was -0.014; in experiment [8] it was -0.127; in [9] it was 0.095. Further, the log2 fold change with saracatinib was -0.017; with sotrastaurin, -0.012; in the experiment with alvocidib it was 0.09; with Tubastatin A it was -0.089; in experiment [4], 0.03; in the experiment with defactinib, -0.032. Also, the log2 fold change in experiment [5] is 0.048; with alisertib, -0.187; in experiment [7] it was -0.038; with gefitinib, -0.246.

For the target ZDHHC17 (UniProt Q8IUH5), the log2 fold change in the experiment with vemurafenib was 0.058; in experiment [1] it was 0.047; in experiment [2], 0.077; with volasertib, -0.071; in [3], 0.166; in experiment [8] it was -0.346. Besides, the log2 fold change in experiment [9] is 0.141; with saracatinib it was 0.205; with sotrastaurin, 0.117; with alvocidib, -0.44; in the experiment with Tubastatin A it was 0.074; in the experiment with defactinib it was -0.053. Besides, the log2 fold change in experiment [5] is -0.04; with encorafenib, -0.044; in [6], 0.183; with alisertib, 0.037; in experiment [7], -0.032; with gefitinib, 0.24.

In the case of ZKSCAN8 (UniProt Q15776), the log2 fold change with vemurafenib is 0.049; in experiment [1], -0.173; in [2], -0.019; with volasertib, -0.17; in experiment [3], -0.001; with saracatinib, 0.028. Moreover, the log2 fold change is 0.027 with sotrastaurin; -0.053 with Tubastatin A; 0.059 in experiment [4]; 0.037 in the experiment with defactinib; 0.009 in [5]; 0.2 with encorafenib. The log2 fold change is -0.206 in experiment [6], -0.084 with alisertib, -0.001 in experiment [7] and 0 in the experiment with gefitinib.

Consider ZSCAN21 (UniProt Q9Y5A6), for which the log2 fold change was -0.024 in experiment [2]; 0.043 in experiment [8]; 0.053 in experiment [9]; -0.11 in the experiment with alvocidib; 0.031 in the experiment with encorafenib; 0.103 in experiment [6].
